The values that follow are results of earlier work, collected in PubChem BioAssay AID977611.

Hit rate of the full screen: of about 3,900 compounds, about 3,900 (100%) were called active. Cut-off not given; nearly all actives show Kd up to about 4200 µM. The set was probably picked from earlier hits. Some of the results follow. Where a SMILES comes first, the peptide text is derived from it. Non-standard residues stand in square brackets, D forms with d. Residues, ends and D or L forms follow the SMILES beside them. Peptide text beside a SMILES is read from it. [ ]: non-standard residue; d: D form. Orn(CH(NH2)2) = NC(N)NCCC[C@H](N)C(=O)O

The nature of this data set: PubChem AID 977611. As to conditions: PDB protein-ligand complexes, literature Kd.

As for `CC[C@H](C)[C@H](NC(=O)[C@H](CC(=O)O)NC(=O)[C@H](Cc1c[nH]c2ccccc12)NC(=O)[C@H](Cc1ccccc1)NC(=O)[C@H](CCCCN)NC(=O)[C@H](CC(C)C)NC(=O)[C@@H](NC(=O)[C@H](Cc1ccccc1)NC(=O)[C@@H](N)CC(N)=O)[C@@H](C)O)C(=O)N[C@@H](Cc1ccccc1)C(=O)N[C@@H](CCCNC(N)N)C(=O)N[C@@H](CCCCN)C(=O)O` (H-NFTLKFWDIF[Orn(CH(NH2)2)]K-OH), under “protein: Chaperone surA-P1, PDB entry 2pv2”, the Kd – broadly, a measure of binding affinity in units of concentration – is 1.23 µM (active).
As to H-QLAWFDTDL-OH, the Kd (protein: Tax-interacting protein-1 (TIP-1), PDB entry 3diw) was 0.19 µM (active).
In the case of H-NFTLKFWDIF-OH, the Kd (protein: Chaperone surA(P2), PDB entry 2pv3) is 5.57 µM (active).
For the compound `NCc1cccc(N2CCCC2)c1`, the Kd (protein: CATIONIC TRYPSIN, PDB entry 4abh) was 71 µM (active).
For `NCc1cccc(-n2cccn2)c1`, the Kd (protein: CATIONIC TRYPSIN, PDB entry 4abe) is 400 µM (active).
Regarding `NCc1cccc(-n2cccc2)c1`, for the setting “protein: CATIONIC TRYPSIN, PDB entry 4abd”, the Kd is 40 µM (active).
For the compound `NCc1ccccc1-n1cccn1`, for the setting “protein: INTEGRASE, PDB entry 4ahv”, the Kd was 15000 µM (active).
`O[P+](O)(O)O[C@@H]1C(OCc2ccccc2)[C@H](O[P+](O)(O)O)[C@@H](O[P+](O)(O)O)C(OCc2ccccc2)[C@H]1O[P+](O)(O)O` (stereo partly specified): under “protein: Inositol hexakisphosphate and diphosphoinositol-pentakisphosphate kinase 2 PPIP5K2, PDB entry 4nzo”, the Kd was 0.17 µM (active).
`C[C@H]1O[C@H](O)[C@@H](O)[C@@H](O)[C@@H]1O`: the Kd (protein: Pyocin L1, PDB entry 4led) is 5000 µM (active).
For `C[C@@H]1O[C@@H](O)[C@H](O)[C@H](O)[C@H]1O`, the Kd (protein: Putative rhamnosidase, PDB entry 3w5n) was 135 µM (active).
Take `O=S(=O)(Nc1nc2ccc(Cl)cc2s1)c1cc2ccccc2s1`: the Kd (protein: 3-phosphoinositide-dependent protein kinase 1 PDK1, PDB entry 4rqv) was 9 µM (active).
Regarding `CC(C)C[C@H](NC(=O)[C@@H](N)CC(=O)O)C(=O)N[C@@H](Cc1ccccc1)C(=O)O` (H-Asp-Leu-Phe-OH), for the setting “protein: DNA polymerase III subunit beta, PDB entry 4k3m”, the Kd is 281 µM (active).
Take H-SFGDGFADF-OH: for the setting “protein: AP-2 complex subunit ?-2, PDB entry 2iv9”, the Kd was 46 µM (active).
As to H-DLLDSLGF-OH, the Kd (protein: Chemotaxis protein cheY, PDB entry 2pmc) was 64.7 µM (active).
H-DEEGGGEEDQDFDLSQLH-OH: the Kd (protein: p120 catenin isoform 4A delta 1 (deletion, residues 613-643), PDB entry 3l6x) was 40 µM (active).
As to H-SGFSF-OH, where the note is “protein: Ras GTPase-activating protein-binding protein 1, PDB entry 4fcm”, the Kd is 115 µM (active).
For the compound H-LAPPKPPLPE-OH, the Kd (protein: The second SH3 domain from CAP/Ponsin, SH3b, PDB entry 4ln2) is 248 µM (active).
For the compound `CC(C)C[C@H](NC(=O)[C@@H]1CCCN1C(=O)[C@@H]1CCCN1C(=O)[C@H](CC(C)C)NC(=O)[C@@H]1CCCN1C(=O)[C@H](CCCNC(N)N)NC(=O)[C@@H](N)CCCCN)C(=O)N1CCC[C@H]1C(=O)N[C@@H](CO)C(=O)O` (H-K[Orn(CH(NH2)2)]PLPPLPS-OH), for the setting “protein: phosphatidylinositol 3-kinase (PI3K) SH3 domain, PDB entry 3i5r”, the Kd is 40 µM (active).
Regarding H-APPPRPPPPE-OH, the Kd (protein: The first SH3 domain from CAP/Ponsin, SH3a, PDB entry 4lnp) is 214 µM (active).
`CC(C)CCCCCCC(=O)N[C@H]1[C@H](Oc2c3cc4cc2Oc2ccc(cc2Cl)C[C@H]2NC(=O)[C@H](N)c5ccc(O)c(c5)Oc5cc(O)cc(c5)[C@H](NC2=O)C(=O)N[C@H]4C(=O)N[C@H]2C(=O)N[C@H](C(=O)N[C@H](C(=O)O)c4cc(O)cc(O)c4-c4cc2ccc4O)[C@H](O)c2ccc(cc2)O3)O[C@H](CO)[C@@H](O)[C@@H]1O`: the Kd (protein: Maltose-binding periplasmic protein, C-terminal fused by Cys-Lys-D-Ala-D-Ala, PDB entry 3vfj) is 0.091 µM (active).
For the compound H-SYGHLSIG-OH, the Kd (protein: MALTOSE-BINDING PERIPLASMIC PROTEIN, SUPPRESSOR OF FUSED HOMOLOG (W61D, L62S, G63F, P453A, K457A mutation), PDB entry 4blb) was 4.47 µM (active).
